Records with an inconclusive call do not appear. Unmarked numbers belong to inactive results. Active and inactive are the calls of the source. Calls follow the shape of the dose curve; as a rule, active = well fitted curve in the direction sought with a large enough effect; inconclusive = small, poorly fitted or top-dose-only effect, or another doubt; inactive = no such curve, though single readings can be large; an effect the other way counts as inactive or inconclusive.

Our source for the Potency values is PubChem BioAssay (NCATS).

Assay [1] in a line: qHTS of pediatric cancer cell lines to identify multiple opportunities for drug repurposing: Confirmatory screen for OHS-50 cells (AID 1347128).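 Also: compound exposure lasted 48 h at 37 degrees C; nearly all actives have a fitted effect of over 55% in size.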 The method in brief: (§1)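 Cells (500-1,000/well) rested 5 h, then received compounds for 48 h; metabolically active cells were measured by CellTiter-Glo luminescence. Final concentrations spanned up to 46 µM (MIPE, 11-point) or 0.59 nM-46 µM (NPC, 8-point) in primary screens, 11-point in follow-ups.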
For orientation: Quantitative high-throughput screening tests each substance at several concentrations.

A short description of assay [2]: qHTS of pediatric cancer cell lines to identify multiple opportunities for drug repurposing: Confirmatory screen for SK-N-SH cells (AID 1347129).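 Also: cells exposed to compound for 48 h before viability read; nearly all actives have a fitted effect of over 60% in size.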 The method in brief: as §1
In assay [3] the test system is Zika virus NS2B-NS3 protease. Kind of assay: Primary screen GU AMC qHTS for Zika virus inhibitors (AID 1347154). Also: nearly all actives have a fitted effect of over 70% in size. The method, boiled down: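 Fluorogenic AMC-substrate cleavage by noncovalent NS2B-NS3 protease complex (25 nM, pH 8.0 Tris buffer with Tween 20) followed for 15 minutes at room temperature (~20% conversion). Percent inhibition from ex340/em450 signal change, fitted by 4-parameter Hill equation.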

Assay [4] addresses N-terminal Xaa-Pro-Lys N-methyltransferase 1 (Homo sapiens) (UniProt Q9BV86). Put plainly: qHTS Assay for Inhibitors of N-terminal methyltransferase 1 (NTMT1): LOPAC validation of the NTMT1 SAHH-coupled ThioGlo3 Assay (AID 1347143).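 Also: SAH from peptide methylation measured as thiol fluorescence via SAHH coupling and ThioGlo3; nearly all actives have a fitted effect of over 70% in size.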 The method in brief:
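NTMT1 125nM + cpds (various conc.), 1 min RT; add SAM 100uM/SAHH 10uM/ThioGlo3 15uM (addition mix). SAHH-coupled thiol detection, Ex340/Em450, t0 and 30 min RT; signal normalized to background. LOPAC 1280-cpd pilot.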

Assay [5] has as its system Zika virus NS2B-NS3 protease (unlinked). Kind of assay: Optimization of GU AMC qHTS for Zika virus inhibitors: Unlinked NS2B-NS3 protease assay (AID 1347151). Also: nearly all actives have a fitted effect of over 80% in size. The method, boiled down:
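Percent inhibition is derived from the 15-min change in AMC fluorescence, normalized against no-inhibitor and no-enzyme controls, then fitted to a 4-parameter Hill curve. Aprotinin was the intraplate control.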

The target of another assay is Furin (Homo sapiens) (UniProt P09958). Kind of assay: Furin counterscreen qHTS for Zika virus inhibitors (AID 1347149). Also: nearly all actives have a fitted effect of over 70% in size. The method, boiled down: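 Counterscreen measures cleavage of 2 microM BOC-RVRR-AMC, below its ~15 microM Km, by 5 nM full-length human furin at pH 7.0 after a 15-min compound preincubation. Inhibition derives from the 15-min fluorescence increase at 37C.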
Sequence of Furin (Homo sapiens) (P09958 whole entry, looked up): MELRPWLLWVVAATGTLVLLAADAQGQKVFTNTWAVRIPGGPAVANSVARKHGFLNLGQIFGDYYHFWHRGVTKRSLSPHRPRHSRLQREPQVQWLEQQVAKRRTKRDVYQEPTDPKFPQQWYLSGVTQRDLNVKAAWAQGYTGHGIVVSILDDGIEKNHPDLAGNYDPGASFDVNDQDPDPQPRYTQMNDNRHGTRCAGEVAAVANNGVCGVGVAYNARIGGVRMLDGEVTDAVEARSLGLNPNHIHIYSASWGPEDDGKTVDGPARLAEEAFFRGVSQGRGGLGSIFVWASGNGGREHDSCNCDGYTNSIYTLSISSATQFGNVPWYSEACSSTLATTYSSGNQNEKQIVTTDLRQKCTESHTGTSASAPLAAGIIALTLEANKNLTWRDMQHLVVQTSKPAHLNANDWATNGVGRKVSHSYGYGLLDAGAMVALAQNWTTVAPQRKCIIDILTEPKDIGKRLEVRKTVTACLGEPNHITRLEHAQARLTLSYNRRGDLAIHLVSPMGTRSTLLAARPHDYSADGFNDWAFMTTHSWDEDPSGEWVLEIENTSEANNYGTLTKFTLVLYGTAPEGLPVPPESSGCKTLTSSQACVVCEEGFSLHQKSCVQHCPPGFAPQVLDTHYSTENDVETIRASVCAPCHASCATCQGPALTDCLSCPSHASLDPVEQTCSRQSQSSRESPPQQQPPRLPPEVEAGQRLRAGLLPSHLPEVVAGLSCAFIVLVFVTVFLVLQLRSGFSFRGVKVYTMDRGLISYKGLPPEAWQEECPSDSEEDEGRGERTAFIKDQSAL
(In general: The purpose of a counterscreen is to sort out artefacts and off-target activity.)

Assay [6] in a line: Confirmatory screen GU Rhodamine qHTS for Zika virus inhibitors qHTS (AID 1347157). Also: nearly all actives have a fitted effect of over 70% in size. The method, boiled down:
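In dose–response format, inhibition of unlinked protease (25 nM) was measured with 1.5 microM bis-peptide Rhodamine110 substrate. Aprotinin served as the intraplate control.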

The test system of assay [7] is Zika virus NS2B-NS3 protease (linked construct). Put plainly: Confirmatory screen NINDS AMC qHTS for Zika virus inhibitors (AID 1347152). Also: nearly all actives have a fitted effect of over 70% in size. The method in brief:
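In this dose-response qHTS, AMC release from 10 microM Bz-Nle-KRR-AMC by 1 nM linked protease is measured over 15 minutes (about 20% conversion) at pH 8.0. Percent inhibition is fitted to a 4-parameter Hill curve.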

Assay [8] concerns Zika virus NS2B-NS3 protease (unlinked complex). Kind of assay: Confirmatory screen GU AMC qHTS for Zika virus inhibitors (AID 1347153). Also: nearly all actives have a fitted effect of over 70% in size.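 As to Potency: enzyme at 25 nM with substrate at 10 µM below its Km of 18.3 µM.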 The method, boiled down:
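Noncovalent NS2B hydrophilic domain/NS3 protease complex (25 nM) in 10 mM Tris-HCl pH 8.0, 0.01% Tween 20 was preincubated 15 min at room temperature with compounds. Then 10 µM AMC substrate (Km 18.3 µM) was added; fluorescence was read over 15 min and fitted to a 4-parameter Hill equation.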
Potency is read from the fitted curve at half-maximal effect.

Sequence of N-terminal Xaa-Pro-Lys N-methyltransferase 1 (Homo sapiens) (Q9BV86 whole entry, looked up): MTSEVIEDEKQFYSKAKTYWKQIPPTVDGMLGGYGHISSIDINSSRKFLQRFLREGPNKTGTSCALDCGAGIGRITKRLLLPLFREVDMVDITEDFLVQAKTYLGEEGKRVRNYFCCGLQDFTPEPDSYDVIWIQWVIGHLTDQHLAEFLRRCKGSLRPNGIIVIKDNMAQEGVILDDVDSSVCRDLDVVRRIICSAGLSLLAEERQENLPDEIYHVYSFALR

`CCCC(=O)O[C@]1(C(=O)COC(=O)CC)CC[C@H]2[C@@H]3CCC4=CC(=O)CC[C@]4(C)[C@H]3[C@@H](O)C[C@@]21C`: the Potency entry in [1], in assay [2] and in [3] was “inactive” throughout.

Consider `CCN(CC)CCNC(=O)c1ccc(NS(C)(=O)=O)cc1`, for which the Potency result in [4] and in assay [5] was “inactive” each time. Turning to `CC(=O)OCC(=O)[C@@]1(O)CCC2C3CCC4=CC(=O)CC[C@]4(C)C3[C@@H](O)C[C@@]21C` (some centres not stated), the Potency entry in [1], in [2] and in assay [3] was “inactive” throughout. Regarding `Nc1ccc2cc3ccc(N)cc3nc2c1`, the Potency was 20.8 µM (active) in assay [1] and 5.26 µM (active) in [2].

On to `COc1cc(/C=C/C(N)=O)cc(OC)c1OC`, for which the Potency entry in [1], in assay [2] and in assay [3] was “inactive” in each case. With `COC(=O)C1=CO[C@@H](O)[C@@H]2C(CO)=CC[C@H]12`, the Potency result in assay [4] and in [5] was “inactive” throughout. As to `Cc1cc(OCCOCC[N+](C)(C)Cc2ccccc2)ccc1C(C)(C)CC(C)(C)C`, the Potency was 14.7 µM (active) in [1] and 20.9 µM (active) in [2]. Turning to `CC(C)=CCC/C(C)=C/CC/C(C)=C/C(=O)OCC(=O)[C@@]1(O)CC[C@H]2[C@@H]3CCC4=CC(=O)C=C[C@]4(C)[C@H]3[C@@H](O)C[C@@]21C`, in assay [2], the Potency result is “inactive”. Regarding `C[C@H]1C[C@@H]2[C@H]([C@@H](O)C[C@@]3(C)[C@H]2CC[C@]3(O)C(=O)CO)[C@@]2(C)C=CC(=O)C=C12`, the Potency result in assay [1], in [2] and in assay [3] was “inactive” throughout.

Turning to `Cc1nn(-c2ccccc2)c(C)c1/C=N/N1CCN(Cc2ccccc2)CC1`, in assay [4], the Potency was 15.8 µM (active). The Potency result in assay [5] is “inactive”. On to `CCN(CC)CC(=O)OCC(=O)[C@@]1(O)CC[C@H]2[C@@H]3CCC4=CC(=O)CC[C@]4(C)[C@H]3[C@@H](O)C[C@@]21C`, for which the Potency result in [1], in [2] and in assay [3] was “inactive” throughout. For the compound `O=[N+]([O-])c1ccc(O)c2ncccc12`, in assay [2], the Potency was 9.35 µM (active). The Potency result in assay [3] was “inactive”.

For `CC(=O)O[C@@H]1C(=O)O[C@@H]2[C@H]1OC(=O)[C@@H]2OC(C)=O`, the Potency entry in [1], in assay [2] and in [3] was “inactive” throughout. For `Nc1c2ccccc2nc2ccccc12`, the results for the Potency in assay [1], in assay [2] and in assay [3] were 3.69 µM (active), 8.33 µM (active) and 35.5 µM (active), respectively.

With `O=C1NC(=O)/C(=C/c2ccc3c(c2)OC(F)(F)O3)S1`, the Potency result (in [4]; in the assay with Furin (Homo sapiens)) was “inactive” throughout. Besides, in assay [6], the Potency was 12.4 µM (active). On to `CCC1(c2cnc[nH]2)Cc2ccccc2C1`, for which the Potency entry in [1], in assay [2] and in assay [3] was “inactive” each time. For `CCCCC(CC)CNC(=O)CC(C)OC(=O)CCC(=O)O` (configuration not stated), the Potency entry in [1], in [2] and in assay [3] was “inactive” throughout.

Turning to `Cn1c(=O)c2c(ncn2CC(=O)O)n(C)c1=O`, the Potency entry in assay [3] was “inactive”.

Take `N#CC1(c2ccc(F)cc2)CCC(=O)CC1`: the Potency result in assay [3] was “inactive”. The same measure, in the same setting: for `COC(=O)C1=C(C)NC(C)=C(C(=O)OCCc2ccc(N3CCN(C(c4ccccc4)c4ccccc4)CC3)cc2)C1c1cccc([N+](=O)[O-])c1` (configuration not stated) the value was “inactive”.

Take `CCN1C(=O)c2ccccc2C1Nc1ccc(OCCN2CCCCC2)cc1` (configuration not stated): the Potency result in assay [3] is “inactive”. For the compound `COc1cccc2c1[C@@H]1CN(CCCCn3c(=O)[nH]c4c(sc5ncc(-c6ccccc6)nc54)c3=O)C[C@@H]1CO2`, the Potency entry in [5] is “inactive”.

As for `COc1c(C)c2c(c(O)c1C/C=C(\C)CCC(=O)OCCN1CCOCC1)C(=O)OC2`, in assay [5], the Potency was 21.5 µM (active). Still for that read-out and setting: for `O=[N+]([O-])c1ccc(-c2nc(-c3ccc(F)cc3)c(-c3ccncc3)[nH]2)cc1` the value was “inactive”. On to `CCO[C@H](Cc1ccc(OCCc2ccc(OS(C)(=O)=O)cc2)cc1)C(=O)O`, for which the Potency result in assay [3] was “inactive”. For the compound `N#Cc1cc(NC(=O)C(=O)O)c(Cl)c(NC(=O)C(=O)O)c1`, in assay [3], the Potency result is “inactive”. With `OC(CCCN1CCCCC1)(c1ccccc1)c1ccccc1`, the Potency result in [3] was “inactive”.

Take `CC(C)N(CCC(=O)c1ccc2ccccc2c1)Cc1ccccc1`: the Potency result in [4] and in assay [3] was “inactive” throughout. In addition, in assay [5], the Potency is 26.7 µM (active). Take `CCC1=C[C@@H]2CN(C1)Cc1c([nH]c3ccccc13)[C@@](C(=O)OC)(c1cc3c(cc1OC)N(C)[C@H]1[C@@](O)(C(=O)OC)[C@H](OC(C)=O)[C@]4(CC)C=CCN5CC[C@]31[C@@H]54)C2`: the Potency result in assay [3] is “inactive”. Same read-out and setting: for `NC(=O)NC1N=C([O][Al])NC1=O` (configuration not stated) the value was “inactive”. On the same count and under the same terms, for `C[N+](C)(CCOc1ccccc1)Cc1cccs1` the value was “inactive”; for `O=C1NCCN1CCN1CCC(c2cn(-c3ccc(F)cc3)c3ccc(Cl)cc23)CC1`, “inactive”. Turning to `CC1(C)OC(=O)Nc2ccc(Br)cc21`, the Potency entry in assay [3] is “inactive”.

On to `N[C@@H](Cc1cc(I)c(O)c(I)c1)C(=O)O`, for which the Potency result (with Furin (Homo sapiens); in assay [7]; in [8]) was “inactive” each time. As for `O=C(Nc1ccc(S(=O)(=O)N2CCOCC2)cc1)c1cc(Cl)ccc1NS(=O)(=O)c1ccc(Cl)s1`, the Potency was 21.5 µM (active) with Furin (Homo sapiens), 17.1 µM (active) in [7], 17.1 µM (active) in [8] and 14.4 µM (active) in [3]. In the case of `CN1N=C(C(N)=O)CCC1=O`, the Potency entry in assay [3] was “inactive”. Consider `NC(N)=NCCCCN=C(N)N`, for which the Potency entry in assay [4], in [5] and in assay [3] was “inactive” in each case.
